Screening data from PubChem BioAssay.
The list is not random: actives were taken first. Their share in the collection is about 1.2%.
KCNH2 3.1 block: qHTS for Inhibitors of KCHN2 3.1: Mutant qHTS. Potassium voltage-gated channel subfamily H member 2, brain isoform KCNH2 3.1 (human). U2OS KCNH2 3.1, thallium flux FluxOr; active compounds read low. activity change, % (tested at about 1.8 µM). actives 0.95% (n = 340,000);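 active means maximum activity change below -70%; inconclusive means maximum activity change from -70% to -50%; inactive means maximum activity change above -50%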;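 further: thallium influx rate constant from kinetic fluorescence after stimulation buffer; on the % scale 0 is the no-effect control and ±100 the full control effect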
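Steps: virus added to U2OS suspension (4 h, RT, dark); medium with 10% FBS added, cells plated, 37 C overnight; FluxOr/Red40 loading buffer 45 min RT; stimulation buffer, 2 min kinetic read; rate constant normalized.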
Tb PFK inh-1: qHTS Assay to Find Inhibitors of T. brucei phosphofructokinase | ATP-dependent 6-phosphofructokinase (Trypanosoma brucei brucei), O15648 | T. brucei PFK, ADP-Glo luminescence | Potency, µM (highest dose often 57.5 µM), for the others: at the top dose activity, negative = inhibition, hits mostly inhibitors | actives 0.17% (n = 330,000);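 further: potency means the concentration at half of the fitted maximal effect; 0% = uninhibited 1x PFK enzyme wells and -100% = no-enzyme wells; nearly all actives have a fitted effect of over 60% in size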
Target sequence (O15648 whole entry, looked up): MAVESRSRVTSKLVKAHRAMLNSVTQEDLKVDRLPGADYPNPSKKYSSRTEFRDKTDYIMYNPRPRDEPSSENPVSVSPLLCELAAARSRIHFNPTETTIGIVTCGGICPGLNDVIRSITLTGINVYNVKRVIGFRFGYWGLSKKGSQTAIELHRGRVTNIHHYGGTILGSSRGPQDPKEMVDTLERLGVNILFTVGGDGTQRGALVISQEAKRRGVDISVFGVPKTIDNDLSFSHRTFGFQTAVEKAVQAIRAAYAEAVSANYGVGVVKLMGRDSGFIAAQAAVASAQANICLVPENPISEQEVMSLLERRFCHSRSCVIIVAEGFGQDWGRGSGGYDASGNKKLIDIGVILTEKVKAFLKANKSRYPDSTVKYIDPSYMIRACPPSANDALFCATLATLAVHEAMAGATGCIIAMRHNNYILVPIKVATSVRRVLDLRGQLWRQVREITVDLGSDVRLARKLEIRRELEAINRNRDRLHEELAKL
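Compounds were pin-transferred as a titration series up to 57 uM into substrate buffer (0.5 mM F6P, 0.1 mM ATP, pH 8.0), then 1.25 nM PFK was added and reactions ran 45 min before ADP-Glo detection.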
hERG WT inh: qHTS for Inhibitors of KCHN2 3.1: Wildtype qHTS | Voltage-gated inwardly rectifying potassium channel KCNH2 (Homo sapiens), Q12809 | U2OS, BacMam KCNH2, thallium flux FluxOr; active compounds read low | activity change, % at 1.84 µM | actives 0.37% (n = 340,000) | AID 720551, 2013;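 active means maximum activity change below -70%; inconclusive means maximum activity change between -70% and -50%; inactive means maximum activity change above -50%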; further: on the % scale 0 is the no-effect control and ±100 the full control effect
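U2OS cells transduced with wild-type KCNH2 virus are loaded with FluxOr dye for 45 min, and thallium flux is measured in kinetic reads before and after stimulation buffer. Rate constants are normalized to DMSO controls.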
PTAP TSG101 blk: qHTS Assay for Iinhibitors of HIV-1 Budding by Blocking the Interaction of PTAP/TSG101 | Tumor susceptibility gene 101 protein (Homo sapiens), Q99816 | Fluorescence polarization, FITC-PTAP peptide / Tsg101 binding | Potency, µM (titrated, usually from 115 µM), inactives show top-dose activity change, negative = inhibition, most hits filed as inhibitors | 340,000 tested, under 10 active; active means well fitted inhibition curve with a large enough effect in the main read-out, with a control signal flat, not every such curve was filed as active; inconclusive means small, poorly fitted or top-dose-only effect, or effect the other way, or a change in a side signal; inactive means no such curve, though single readings can be large or run the other way; further: potency means the concentration at half of the fitted maximal effect; % of control where 0% means no effect
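Compounds were pin-transferred onto Tsg101 binding domain (10 uM final) in HEPES pH 7.5 buffer, then FITC-PTAP peptide was added at 50 nM final. After 20 min at RT, polarization reported peptide displacement across a qHTS concentration series.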
Tb PFK KinaseGlo: Tb PFK orthogonal confirmatory assay using ATP depletion (Kinase-Glo Plus) as an alternative measure of Tb PFK activity: Hit Validation; shares compounds with Tb PFK inh-1; Tb PFK enzyme, ATP depletion, Kinase-Glo Plus luminescence; Potency, µM (doses to about 57.5 µM), inactives show at the highest dose inhibition; actives 47% (n = 1,100); AID 504636, 2011; calls by dose curve; further: potency means the concentration at half of the fitted maximal effect; nearly all actives have a fitted effect of over 60% in size
Tb PFK inh-2: Inhibitors of T. brucei phosphofructokinase: Hit Validation; shares compounds with Tb PFK inh-1; purified T. brucei PFK, ADP-Glo luminescence, 45 min; Potency, µM (doses to about 57.5 µM), without a hit: at the highest dose activity change, negative = inhibition, actives largely listed as inhibitors; actives 41% (n = 1,100);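 further: potency means the concentration at half of the fitted maximal effect; plate controls were full PFK enzyme control for no effect and no enzyme control for full effect; nearly all actives have a fitted effect of over 60% in size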
* marks the source's active call; other numbers are inactive results; ? = inconclusive; . = not tested or not shown. Unless noted, the call rests on the fitted dose curve; in most records, active means well fitted inhibition curve with a large enough effect; inconclusive means small, poorly fitted or top-dose-only effect, or effect the other way; inactive means flat fitted curve, though single readings scatter.

SMILES	KCNH2 3.1 block	Tb PFK inh-1	hERG WT inh	PTAP TSG101 blk	Tb PFK KinaseGlo	Tb PFK inh-2
O=C(CCN1CCN(Cc2ccccc2)CC1)NNC(=O)Cc1ccc(Cl)c(Cl)c1	-40	17µM*	8	-5%	8.5µM*	11µM*
O=C(Nc1ccc(Cl)cc1)N1CC1	5	.	-3	-3%	.	.
OCCNC(=S)Nc1ccc(Cl)c(Cl)c1	8	?	10	-1%	?	?
Fc1cccc(-c2csc(-c3ccno3)n2)c1	-4	?	-4	-10%	?	?
O=C(CSc1nnc(CNc2ccc(F)cc2)o1)N1CCN(C(=O)c2ccco2)CC1	6	?	2	-2%	15µM*	24µM*
C/C(=N\NC(=O)c1cc(O)cc(O)c1)c1ccc(NC(=O)Cc2ccccc2)cc1	4	?	-3	-5%	?	?
O=C(/C=C/c1ccco1)OCC(=O)N1CCCCC1	5	?	-5	0%	6µM*	?
Cc1c(O)ccc(C(=O)CN2CC(C)OC(C)C2)c1O (configuration not stated)	5	1%	0	-1%	.	.
Nc1nonc1C(=O)N/N=C/c1ccc(-c2ccc(Cl)c(C(=O)O)c2)o1	0	?	1	-1%	-19%	?
COC(=O)c1c(NC(=O)Cc2cccs2)sc2c1CCCC2	10	?	18	-1%	?	?
Cc1ccc(N2C(=O)NC(=O)/C(=C/c3ccc(-c4ccc(C(=O)O)c(Cl)c4)o3)C2=O)cc1	17	27%	-12	-6%	.	.
CN1/C(=C\C=C\C2=[N+](C)c3ccc4ccccc4c3C2(C)C)C(C)(C)c2ccccc21	.	-25%	.	.	.	.
O=C1C=C(NCc2ccc(Cl)c(Cl)c2)C2(CCCCC2)O1	4	17µM*	1	-2%	6µM*	24µM*
NC(N)=NS(=O)(=O)c1ccc(NC(=S)NC(=O)Cc2ccc(Cl)cc2)cc1	0	?	3	-5%	27µM*	30µM*
COc1ccc(-n2nc(C(=O)NCC(=O)N3CCC4(CC3)OCCO4)c3ccccc3c2=O)cc1OC	-23	-10%	-3	-1%	.	.
Cc1cc(C)c2c(=O)n(CC(=O)Nc3cccc(Cl)c3C)sc2n1	-32	4.8µM*	-17	0%	?	6µM*
O=C(CN1C(=O)c2ccccc2C1=O)NCCc1c[nH]c2ccc(Cl)cc12	19	?	1	1%	21µM*	30µM*
CN1CCN(c2ccc([N+](=O)[O-])c(Sc3ccccn3)c2)CC1	-11	0%	1	2%	.	.
O=C(N/N=C/c1sc2ccccc2c1O)c1cccc2ccccc12	9	?	-5	25%	-25%	?
O=c1cc(CN2CCNCC2)nc2sccn12	6	-2%	-4	1%	.	.
O=S1(=O)CC2(N3CCOCC3)CCCCCCC21 (configuration not stated)	3	-6%	-5	-4%	.	.
Cc1ccc(C(=O)NNC(=O)CNc2cccc(Cl)c2)cc1	-4	19µM*	2	1%	12µM*	24µM*
C=CCNC(=S)Nc1ccc(OC(=O)Nc2ccc(Cl)c(Cl)c2)cc1	11	13µM*	-6	-1%	21µM*	27µM*
O=C(Cc1ccc(Cl)c(Cl)c1)NCC1(N2CCOCC2)CCCCC1	7	-21%	17	-2%	.	.
Cc1ccc(C2=NCC(=O)Nc3ccc(Br)cc32)cc1	0	0%	-1	-4%	.	.
SMILES	KCNH2 3.1 block	Tb PFK inh-1	hERG WT inh	PTAP TSG101 blk	Tb PFK KinaseGlo	Tb PFK inh-2
COc1ccc(/C=C/C2=CCN(C)CC2)cc1	9	-7%	1	1%	.	.
O=P(Nc1ccccc1)(Oc1ccccc1)Oc1ccccc1	7	0%	28	-3%	.	.
COC(=O)/C(C#N)=C(/Nc1ccc(F)c(Cl)c1)C(F)(F)F	-8	27µM*	-1	-5%	12µM*	27µM*
CC1CN(S(=O)(=O)c2cc(C(=O)NCc3ccncc3)ccc2Cl)CC(C)O1 (configuration not stated)	13	?	-2	-4%	?	?
CCOC(=O)c1cccc(C2=C(CNC(=O)c3ocnc3C)[C@H]3CC[C@@H](C2)N3Cc2ccccc2)c1	-38	.	5	.	.	.
CC(C)CN1C(=S)SC(C)(C)C1n1oc(=O)n(-c2ccc(Cl)cc2)c1=O (configuration not stated)	1	27µM*	8	-4%	3%	-4%
NS(=O)(=O)c1ccc(CCNC(=O)c2ccc(Cl)c(S(=O)(=O)N3CCCCC3)c2)cc1	-7	-2%	-21	80%	.	.
COc1ccc(OC)c(S(=O)(=O)N(C(C)=O)c2ccc3oc(=O)sc3c2)c1	8	?	15	0%	-21%	?
CCOC(=O)C1(c2ccccc2)CCN(CCC(=O)Nc2ccc(OC)cc2)CC1	-32	.	56	.	.	.
C[C@H](NC(=O)C1CCN(S(=O)(=O)c2ccccc2)CC1)C(=O)NCc1ccc(Cl)c(Cl)c1	14	27µM*	4	-5%	21µM*	?
Cc1cc(F)ccc1NCc1ccc([N+](=O)[O-])cc1	-5	?	0	-1%	?	?
CCOCCSc1nc2c(c(-c3cccs3)c1C#N)CC/C2=C/c1cccs1	.	-3%	-1	?	.	.
Cc1ccc(C=C2C(Cl)=C(Cl)C(Cl)=C2Cl)cc1	-6	?	-8	-2%	.	.
CCc1nn2c(N)c(/C=C3\C=Nc4ccccc43)c(=O)nc2s1	-5	?	-1	2%	-26%	?
O=C1NC(=S)N(c2ccc(Cl)cc2)C(=O)/C1=C/N1CCN(C(=O)c2ccco2)CC1	-10	3%	8	2%	.	.
O=c1cnn(Cc2ccc(Cl)c(Cl)c2)c2ccccc12	-5	?	-2	-4%	12µM*	24µM*
O=C(NCCCN1CC1)Nc1cccc2ccccc12	2	.	-5	0%	.	.
